Sampled rows, rich in hits. Any-hit rate of the full collection: about 6.5%.
HepG2 tox: HepG2 cytotoxicity, counter-screen for TGF-b inhibitors. Potency, µM (highest dose often 46.1 µM), most hits filed as cytotoxic. hit rate 0.76% among 410,000. HepG2 CAGA-GFP viability, ATP luminescence, 18 h
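CellTiter-Glo luminescence gave cytotoxicity after 18 hours at 37 degrees C. The cells were HepG2 CAGA-GFP in 1% FBS DMEM, stimulated with 500 pg/mL TGF-beta after compound addition. %Activity was normalised to no-cell wells (complete cell-killing) and DMSO (no toxicity), and curves were fitted and classified.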
Giardia kill: Giardia lamblia killing. Giardia lamblia trophozoite viability. activity change, % at 7.66 µM, hits read low. hit rate 0.15% among 340,000. AID 540267; in the data active = activity change below about -80%; inconclusive = between about -30% and that limit;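 also: parasites exposed to compound for two days anaerobically before the ATP read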
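ATP-content bioluminescence gauges trophozoite survival. Cells (100/well) receive compound and incubate anaerobically for 48 hrs at 37 deg C; detection reagent follows for 15-30 min at room temperature.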
TGFb SMAD3 inh: blocks TGF-b signaling | HepG2 CAGA-GFP TGF-b/SMAD3 reporter, GFP fluorescence, 18 h; TGF-beta stimulated, 500 pg/mL final | Potency, µM (highest dose often 46.1 µM), actives largely listed as inhibitors | hit rate 1.2% among 410,000 | AID 588855; also: nearly all actives have a fitted effect of over 65% in size
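HEPG2 CAGA-GFP reporter cells (1000/well, DMEM with 1% FBS) received compounds, then recombinant TGF-beta at 500 pg/mL final for 18 hours at 37 degrees C. Per-cell GFP summed per well was normalised to unstimulated and stimulated DMSO controls before curve fitting.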
HT1080-NT tox: kills 2HG-producing HT-1080-NT fibrosarcoma cells; hit rate 1.6% among 360,000; HT-1080-NT fibrosarcoma viability, CellTiter-Glo ATP luminescence, 48 h; AID 686970; Potency, µM (series often up to 46.1 µM), actives largely listed as cytotoxic;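 also: NT is the 2HG producing partner of a matched IDH1 knockdown line; nearly all actives have a fitted effect of over 55% in size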
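Luminescent CellTiter-Glo readout after 48 hours of compound exposure at 37 degrees C defined viability of HT-1080-NT cells. Activity was normalized to DMSO wells and cell-free media wells; concentration-response curves were fitted and assigned curve classes.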
IL1B secr inh: inhibitors of inflammasome signaling (IL-1 beta secretion); THP-1 LPS/ATP IL-1B secretion, AlphaLISA, 16 h; stronger effect = lower value; activity change, % at 57.5 µM; AID 743279; hit rate 4.7% among 360,000; in the data active = activity change below about -50%; inconclusive = mostly about -30% to -49%
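THP-1 cells pretreated 1 hr with compounds (up to 57.5 uM final), then stimulated with LPS (250 ng/mL final) plus ATP (1.25 mM final); secreted IL-1B measured by AlphaLISA after 16 hr, decreased signal indicating inhibition.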
HT1080 IDH1KD tx: kills HT-1080 cells with IDH1 knockdown; AID 686971; HT-1080 IDH1 knockdown viability, ATP luminescence, 48 h; hit rate 2% among 360,000; Potency, µM (titrated, usually from 46.1 µM), hits mostly cytotoxic
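After a 2 h attachment period, IDH1KD HT-1080 cells took pin-transferred compound for 48 h at 37 °C; ATP-based luminescence after 10 min room-temperature reagent incubation reported viability.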
Of the large screens only hits and unclear results are named; the others gave an inactive call. Unless noted, calls follow the shape of the dose curve; as a rule, active = well fitted curve in the direction sought with a large enough effect; inconclusive = small, poorly fitted or top-dose-only effect, or another doubt; inactive = no such curve, though single readings can be large; an effect the other way counts as inactive or inconclusive.

O=C(N/N=C/c1ccc([N+](=O)[O-])cc1)c1cc(C2CC2)nc2ccccc12	HT1080-NT tox 26µM, HT1080 IDH1KD tx 23µM
O=c1cc(-c2ccccc2[N+](=O)[O-])oc2ccccc12	HT1080-NT tox inconclusive, HT1080 IDH1KD tx 12µM
COc1cccc(Nc2nc(N)nc(-c3oc4ccccc4c3C)n2)c1	TGFb SMAD3 inh inconclusive, HT1080-NT tox 10µM, IL1B secr inh -71, HT1080 IDH1KD tx 7.9µM
COc1ccc2[nH]c3c(c2c1)CCN1C(=O)C(CC(=O)NC/C=C(\C)CCC=C(C)C)C[C@H](C(=O)N(C(C)C)C(C)C)[C@@]31C (some centres not stated)	TGFb SMAD3 inh 16µM, HT1080-NT tox inconclusive, IL1B secr inh -64, HT1080 IDH1KD tx inconclusive
Nc1ccccc1C=C1Cc2ccccc2C1=O	none
COc1ccc(/C=C(/NC(=O)c2ccccc2)C(=O)N2CCOCC2)cc1OC	IL1B secr inh -67
CCCOc1ccc(C2c3c(-c4ccccc4O)n[nH]c3C(=O)N2CCc2ccccc2)cc1OCC (configuration not stated)	HepG2 tox 11µM, TGFb SMAD3 inh 11µM (no result: Giardia kill, HT1080-NT tox, IL1B secr inh, HT1080 IDH1KD tx)
O=C1NC[C@H](CCCCN2C[C@H](Cc3ccc(O)cc3)N(CCc3ccccc3)C(=O)C2=O)N(CCC2CCCCC2)C1=O	none (no result: HepG2 tox, Giardia kill, TGFb SMAD3 inh)
C/C(=N\OC(=O)c1ccc(OC(C)C)cc1)c1ccc(C)c(C)c1	IL1B secr inh inconclusive
CO/N=C/c1ccc(N2CCN(C(=O)c3ccc(Cl)cc3Cl)CC2)c([N+](=O)[O-])c1	HT1080-NT tox inconclusive, IL1B secr inh -62, HT1080 IDH1KD tx inconclusive
O=C(c1cn(-c2ccccc2)nc1-c1cccc(Br)c1)N1CCOCC1	IL1B secr inh inconclusive
O=C(CSC1=NCCN1)Nc1ccccc1[N+](=O)[O-]	IL1B secr inh -119
COc1ccc(CCNC(=O)CCc2c(C)c3cc4c(C)c(C)oc4cc3oc2=O)cc1	none (no result: Giardia kill, HT1080-NT tox, IL1B secr inh, HT1080 IDH1KD tx)
Cc1ccc(C(=O)NS(=O)(=O)c2ccccc2)cc1	none
COc1ccc(-c2nn(C)c(=O)c3ccccc23)cc1NC(=O)COc1ccc(C)cc1	none
O=C(CSc1ncn[nH]1)N(C1CCCCC1)C1CCCCC1	none
CC(/C=C1\SC(=S)N(CCC(=O)Nc2ccc(O)cc2)C1=O)=C\c1ccccc1	TGFb SMAD3 inh inconclusive, IL1B secr inh -53, HT1080 IDH1KD tx inconclusive
Cc1ccc(C)c(C(=O)Cn2ncc(Cl)c(Cl)c2=O)c1	TGFb SMAD3 inh inconclusive, IL1B secr inh -104, HT1080 IDH1KD tx 18µM
Oc1ccc(CN2CCN(c3ccccc3)CC2)c2cccnc12	TGFb SMAD3 inh inconclusive, HT1080-NT tox 1.12µM, HT1080 IDH1KD tx 0.708µM
Cc1nc([N+](=O)[O-])c(Br)n1Cc1ccc(Cl)c(Cl)c1	TGFb SMAD3 inh inconclusive, HT1080-NT tox inconclusive, IL1B secr inh -60, HT1080 IDH1KD tx inconclusive
CCn1cc(Br)c(C(=O)Nc2ccc(Cl)cc2Cl)n1	none
Cc1c(Cl)cccc1NS(=O)(=O)c1ccc(NS(=O)(=O)c2ccc3c(c2)OCCO3)cc1	TGFb SMAD3 inh 16µM (no result: Giardia kill, HT1080-NT tox, IL1B secr inh, HT1080 IDH1KD tx)
CCOC(=O)c1c(-c2ccc(-c3ccccc3)cc2)csc1NC(=O)CNCCN(C)C	TGFb SMAD3 inh inconclusive, HT1080-NT tox 9.2µM, IL1B secr inh -104, HT1080 IDH1KD tx 9.2µM
CC(=O)c1ccc(Nc2nc(C(N)CC(C)C)cs2)cc1 (configuration not stated)	none (no result: Giardia kill)
CC1(/[N+]([O-])=C/c2ccccc2F)CCCCC1=O (configuration not stated)	none
Cc1ccc(NC(=O)c2cc(-c3cccs3)nc3ccccc23)c(C)c1	none (no result: Giardia kill, HT1080-NT tox, IL1B secr inh, HT1080 IDH1KD tx)

Compound activity deposited in PubChem BioAssay by National Center for Advancing Translational Sciences (NCATS).
